Each structure is given as a SMILES string. A number with no mark means an inactive call. The source made the active and inactive calls.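 Rule for the calls: active = inhibition reaching about 16% in any single replicate (limit read from the data); inactive = the rest.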

The target of the experiment is Hexokinase HKDC1 (Homo sapiens) (UniProt Q2TB90). Briefly: compounds lowering human HKDC1 activity – biochemical, single concentration, confirmation (AID 504710). The following applies: recombinant HKDC1, G6PDH/diaphorase/resazurin fluorescence; at 20 µM; stronger effect = higher value. On the technique in general: The colour change of resazurin is a common sign of viable cells or microbes.
Sequence of Hexokinase HKDC1 (Homo sapiens) (Q2TB90 whole entry, looked up): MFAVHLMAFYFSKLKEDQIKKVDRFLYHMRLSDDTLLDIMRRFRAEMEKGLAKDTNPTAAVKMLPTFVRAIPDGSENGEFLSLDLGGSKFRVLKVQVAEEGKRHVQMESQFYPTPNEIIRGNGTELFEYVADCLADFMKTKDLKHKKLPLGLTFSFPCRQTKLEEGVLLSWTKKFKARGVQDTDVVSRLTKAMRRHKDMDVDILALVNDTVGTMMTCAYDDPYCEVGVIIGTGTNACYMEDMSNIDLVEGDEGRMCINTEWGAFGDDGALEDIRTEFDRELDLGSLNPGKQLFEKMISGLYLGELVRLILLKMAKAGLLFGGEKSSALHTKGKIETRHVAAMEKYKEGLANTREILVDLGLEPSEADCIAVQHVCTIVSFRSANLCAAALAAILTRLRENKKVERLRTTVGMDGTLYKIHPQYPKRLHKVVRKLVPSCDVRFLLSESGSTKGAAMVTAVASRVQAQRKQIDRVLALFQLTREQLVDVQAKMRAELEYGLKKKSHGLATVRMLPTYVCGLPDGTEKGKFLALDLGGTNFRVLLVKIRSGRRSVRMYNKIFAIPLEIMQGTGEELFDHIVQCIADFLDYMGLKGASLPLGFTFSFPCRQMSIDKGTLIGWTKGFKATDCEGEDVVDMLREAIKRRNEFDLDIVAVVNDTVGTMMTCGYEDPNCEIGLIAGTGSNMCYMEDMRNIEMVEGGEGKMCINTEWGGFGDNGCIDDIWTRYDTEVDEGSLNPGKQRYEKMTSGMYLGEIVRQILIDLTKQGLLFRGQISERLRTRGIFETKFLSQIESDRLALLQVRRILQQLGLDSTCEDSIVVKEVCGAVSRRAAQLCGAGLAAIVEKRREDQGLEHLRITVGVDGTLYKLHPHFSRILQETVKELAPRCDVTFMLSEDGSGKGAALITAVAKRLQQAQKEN
In general, inhibition refers to the drop in the measured response relative to a control, in per cent. `CC(C)c1ccc(S(=O)(=O)/N=C2/C=C(Sc3ncn[nH]3)C(=O)c3ccccc32)cc1`: the inhibition was 60.8% (active). In the case of `CC(=O)NC1C(=O)N(CCN2CCOCC2)c2ccc(Br)cc21` (stereo unspecified), the inhibition was 61% (active).

Take `CC(=O)N1CCN(C2c3cccc4cccc(c34)C2NS(=O)(=O)c2ccccc2)CC1` (stereo unspecified): the inhibition was -45.3%. For the molecule `Cc1ccc(C2=NNC(=Nc3ccc(F)cc3)SC2)cc1`, the inhibition was -80%. On to `O=C(CSc1cccc2cccnc12)N/N=C/c1cccnc1`, for which the inhibition is -46.6%. The result for `Cc1ccc(NC2c3ncccc3C(=O)N2c2ccccc2C)cc1C` (stereo unspecified) reads 36.2% (active); that for `CCC1=NN2C(=N)/C(=C\c3ccc(OCc4cc(=O)n5nc(CC)sc5n4)c(OC)c3)C(=O)N=C2S1`, 22.8% (active); that for `CC1=NOC(=O)/C1=C\c1ccc(-c2ccc(Cl)cc2Cl)o1`, 47.4% (active). The result for `O=C(CSc1nnc(CCCN2C(=O)c3cccc4cccc(c34)C2=O)n1-c1ccccc1)N1CCCCC1` reads 48.3% (active); that for `COC1=CC(=O)C(C2CC(=O)c3c(O)cc(O)cc3O2)=CC1=O` (stereo unspecified), 39.8% (active); that for `COc1ccc(/C=C/C(=O)NC(=S)NNC(=O)c2cnccn2)cc1`, -58.3%. Consider `CCC(C)C(N)C1=NC(C(=O)N[C@@H](CC(C)C)C(=O)N[C@H](CCC(=O)[O-])C(=O)N[C@H](C(=O)N[C@H]2CCCCNC(=O)[C@H](CC(N)=O)NC(=O)[C@@H](CC(=O)[O-])NC(=O)[C@H](Cc3cnc[nH]3)NC(=O)[C@@H](Cc3ccccc3)NC(=O)[C@H]([C@@H](C)CC)NC(=O)[C@@H](CCCN)NC2=O)[C@@H](C)CC)CS1.[Zn+2]` (stereo partly specified), for which the inhibition is 74.9% (active).

Regarding `CCN(CC)c1ccc2c(c1)oc(=O)c1c(Cl)cc(=O)oc12`, the inhibition is 47.7% (active).

In the case of `CCc1nc2c(c(=O)c3ccccc3n2C)c(=O)n1-c1ccc(F)cc1`, the inhibition was 72.7% (active). Turning to `CCCc1nc2oc3c(OC)ncnc3c2c2c1COC(C)(C)C2`, the inhibition was 42.4% (active).

For the molecule `COc1ccc(-c2[nH]c(-c3ccc(SC)cc3)nc2SCC(=O)Nc2nccs2)cc1`, the inhibition is -36.1%.

With `O=Cc1[nH]c2ccccc2c1N(C(=O)CCl)c1ccccc1`, the inhibition was 34% (active). Regarding `O=C(O)COc1ccc(/C=N/NC(=O)c2ccc(-c3csc(Nc4ccc(Cl)cc4)n3)cc2)cc1`, the inhibition is 24.2% (active). For `Cc1cc(C(F)F)n2ncc(C(=O)NCCc3ccc(Cl)cc3)c2n1`, the inhibition is 36.2% (active). Turning to `COc1ccc2[nH]c3c4c(ccc3c2c1)C(=O)C=CC4=O`, the inhibition is 32.9% (active).

For the molecule `Oc1ccc(O)c(Cc2nc3ccccc3[nH]2)c1`, the inhibition is 56% (active).

The values above are taken from PubChem BioAssay AID504710 (Sanford-Burnham Center for Chemical Genomics, 2011).
